Screens: PubChem, several laboratories
Measles CPE: protection of cells from measles virus; Measles virus-infected cells, CPE protection, absorbance; protection (pct of control), % at 4 µM; hit rate 1.5% among 140,000; in the data active means protection mostly above about 24%, no sharp cut-off; inactive means mostly below about 26%
CYP2C19 inh: blocks human cytochrome P450 2C19. CYP2C19 Supersomes, luciferin-H EGE luminescence, 30 min. hit rate 21% among 96,000. inhibition, % at 5 µM. P33261;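 active means CYP2C19 inhibition above a set limit at 5 µM in the primary screen, cut at about 50% in these data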
CYP2C19 activ: increases human CYP2C19 enzyme activity | AID 1025 | 96,000 tested, under 10 active | activation factor at 5 µM | recombinant CYP2C19, luciferin-H EGE luminescence; hits give high values; 0 = fully inhibited enzyme, 1 = untreated enzyme | P33261;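 active means activation factor of at least 2 at 5 µM in the primary screen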
CYP2C9 activ: increases human cytochrome P450 2C9 activity. P11712. recombinant CYP2C9, luciferin-H conversion, luminescence; hits give high values; factor 1 = untreated enzyme, 0 = blocked. activation factor at 5 µM. hit rate 1.4% among 96,000. AID 1024;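 active means activation factor of 2 or more for CYP2C9 at a 5 µM dose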
Target sequence (P11712 whole entry, looked up): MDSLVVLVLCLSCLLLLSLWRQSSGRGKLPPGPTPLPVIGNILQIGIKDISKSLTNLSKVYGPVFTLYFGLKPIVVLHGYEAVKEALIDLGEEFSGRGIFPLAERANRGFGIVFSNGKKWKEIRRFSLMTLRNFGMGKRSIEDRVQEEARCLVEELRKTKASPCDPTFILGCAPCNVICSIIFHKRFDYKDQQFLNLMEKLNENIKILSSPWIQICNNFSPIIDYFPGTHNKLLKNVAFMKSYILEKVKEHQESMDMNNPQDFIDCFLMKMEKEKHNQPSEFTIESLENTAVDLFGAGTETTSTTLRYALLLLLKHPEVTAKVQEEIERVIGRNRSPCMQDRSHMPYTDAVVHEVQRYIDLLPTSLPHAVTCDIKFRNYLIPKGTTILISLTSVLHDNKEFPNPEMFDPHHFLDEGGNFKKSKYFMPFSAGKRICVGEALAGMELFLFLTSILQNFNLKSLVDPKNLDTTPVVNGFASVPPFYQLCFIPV
CYP2C9 inhib: human CYP2C9 inhibition; P11712; CYP2C9 Supersomes, luciferin-H conversion, luminescence; inhibition, % at 5 µM; hit rate 20% among 96,000; AID 777;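 active means blocking of liver enzyme CYP2C9 beyond about 50% at 5 µM, limit read from the data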
A number is an active result; i = inactive; nt = not tested or not shown. Shown are actives, neighbours in structure and some others; about 22% of the full set was active somewhere.

SMILES	Measles CPE	CYP2C19 inh	CYP2C19 activ	CYP2C9 activ	CYP2C9 inhib
Cn1nnnc1SCCNS(=O)(=O)c1ccccc1	i	78.2	i	i	i
Cc1nnc(NCCc2ccccc2)n(N)c1=O	i	i	i	i	i
COc1ccc(-c2cc(C(=O)N3CC4(C)CC3CC(C)(C)C4)no2)cc1 (centres undefined)	i	i	i	i	i
COc1ccc(C(=O)Nc2cccc(C(=O)N3CCN(C)CC3)c2)cc1	i	i	i	i	i
N#CC(c1nc2ccccc2nc1N1CCCC1)S(=O)(=O)c1cccs1 (centres undefined)	i	i	i	i	74.8
CCN(C1CCCCC1)S(=O)(=O)c1ccc(S(=O)(=O)N(CC(=O)Nc2ccccc2)C2CC2)cc1	i	i	i	i	68
CC(C)NC(=O)c1ccc(CS(=O)(=O)c2ccc(Br)cc2)o1	i	i	i	i	i
Cc1ccc([N+](=O)[O-])cc1N=C(c1cccc(Br)c1)N1CCOCC1	i	64.4	i	i	51.8
Cc1c(C(=O)NCCN2CCOCC2)oc2ccccc12	i	54	i	i	i
CS(=O)(=O)N(CC(=O)N1CCOCC1)Cc1ccccc1	i	i	i	i	i
CCOc1cc(C#N)c(NC(=O)Cn2nnc3ccccc32)cc1OCC	i	i	i	i	i
NC(=O)c1ncc(C(F)(F)F)cc1Oc1cccc(F)c1	i	i	i	i	i
CN1CCn2c1nc(N1CCOCC1)nc2=O	i	i	i	i	i
NCCc1ccc(O)c(O)c1	i	nt	nt	nt	nt
CN(CC(=O)N1CCN(c2ccccc2)CC1)S(=O)(=O)c1cnc[nH]1	i	91.7	i	i	100.4
CCOc1cccc(C2C(C#N)=C(N)Oc3cc(C)n(Cc4ccccn4)c(=O)c32)c1OCC (centres undefined)	i	i	i	i	i
C/C(=N\NC(=O)c1ccc(Cl)c(S(=O)(=O)Nc2ccccc2Cl)c1)c1ccncc1	i	nt	nt	nt	nt
COc1cc(OC)c(NC2=NCCCCC2)cc1Cl	i	i	i	i	i
Cc1ccc(C)c(S(=O)(=O)Nc2ccccc2C(=O)Nc2cc(C)on2)c1	i	i	i	i	55
COc1ccccc1OCCCn1c(C)c(C#N)c2ccccc21	i	i	i	i	78
CN(C)C/C(Cl)=C(\Cl)c1ccccc1	i	57	i	i	i
Cc1[nH]n(-c2ccccc2)c(=O)c1-c1cccc(Cl)c1	i	i	i	i	71.3
CCC(Oc1ccc2c(=O)c(-c3ccccc3OC)coc2c1)C(=O)OCc1ccccc1 (centres undefined)	i	nt	nt	nt	nt
O=c1c2ccccc2c(/C=N/n2cnnc2)c(O)n1-c1ccccc1F	i	i	i	i	58
Cc1ccc(S(=O)(=O)Cc2nc3ccccc3c(=O)[nH]2)cc1	i	85	i	i	i
SMILES	Measles CPE	CYP2C19 inh	CYP2C19 activ	CYP2C9 activ	CYP2C9 inhib
COC(=O)c1cccnc1-n1c(=O)c2cccnc2n(Cc2ccc(Cl)cc2)c1=O	i	58.7	i	i	i
COc1ccc(C(=O)N2N=C(c3cccc(OC)c3)CC2(O)C(F)(F)F)cc1 (centres undefined)	i	nt	nt	nt	nt
COc1ccc(-c2cc(C(=O)O)c3ccccc3n2)c(OC)c1	i	i	i	i	62
CC1CC(C)CN(CC(=O)N2CCCc3c2c(=O)oc2ccc(OCc4ccccc4)cc32)C1 (centres undefined)	i	75	i	i	85
CSc1nnc(CSCc2ccc(Cl)cc2Cl)n1-c1ccccc1	i	58.6	i	i	69.5
CC(=O)Nc1nonc1NC(=O)CSc1ncn[nH]1	i	i	i	i	i
COC(=O)c1sc2ccccc2c1-n1cccc1C(=O)C(=O)Nc1ccc(F)cc1	i	i	i	i	100
Cc1cc(=O)oc(C)c1C(=O)NCCN1CCOCC1	i	i	i	i	i
COc1ccc(NC(=S)NCCc2ccc(F)cc2)c(OC)c1	i	nt	nt	nt	nt
CCN1C(=O)/C(=C/N(C(C)=O)c2ccccc2)N(c2ccccc2)C1=S	i	63	i	i	95
Cc1ccc2cccc(NC(=S)NC(=O)c3ccccc3)c2n1	i	i	i	2.7	i
CCCC(=O)Nc1c(C)nn(C(=O)CCC)c1C	i	i	i	i	i
COc1ccc(-n2cnc3cc(NS(=O)(=O)c4ccccc4)ccc32)cc1	i	nt	nt	nt	nt
O=C(CSc1nnc(CCc2nc3ccccc3[nH]2)n1-c1ccccc1)NCc1ccco1	i	i	i	i	75
Cc1nc2ccccc2c(=O)n1/N=C/c1ccccc1	i	i	i	i	i
CCOC(=O)c1ccccc1NC(=O)COC(=O)c1ccc(C)c(S(=O)(=O)N2CCOCC2)c1	i	i	i	i	61.2
O=C(CSc1n[nH]c(-c2ccncc2)n1)c1ccccc1	i	90	i	i	96
COc1ccccc1C(=O)NCC(=O)OC(C)C(=O)NC(=O)NC1CCCCC1 (centres undefined)	i	i	i	i	i
O=C(/C=C/c1ccccc1)Nn1cnnc1	i	53	i	i	54
CCc1c(C)nc2ncnn2c1Nc1ccc(C)c(C)c1	i	nt	nt	nt	nt
COc1cc(CNC2CCCCCC2)cc(OC)c1	i	i	i	i	i
O=C(Nc1ccc2c(c1)CCC2)c1cc(S(=O)(=O)N2CCN(c3ccccc3)CC2)ccc1Cl	i	i	i	i	56
CCOC(=O)CSc1n[nH]c(NC(=O)c2cccc(C)c2)n1	i	i	i	i	i
Clc1ccc(OCCn2ccnc2)c(Cl)c1	i	95	i	i	96
Cc1c(NC(=O)OC(C)C)sc(=S)n1C	i	nt	nt	nt	nt
SMILES	Measles CPE	CYP2C19 inh	CYP2C19 activ	CYP2C9 activ	CYP2C9 inhib
O=C(CCSCCC(=O)NCCN1CCOCC1)NCCN1CCOCC1	i	i	i	i	84
Cc1ccc2c(N)c(C)ccc2c1	i	67	i	i	i
NS(=O)(=O)c1ccc(CCN2C(=O)/C(=C\c3ccc(Cl)cc3)SC2=S)cc1	i	nt	nt	nt	nt
COC(=O)c1ccc(COC(=O)c2ccc(CO)cc2)o1	i	nt	nt	nt	nt
CCOC(=O)c1c(N)c(C#N)c2n1CCCCC2	i	95	i	i	i
CCCC(=O)N(Cc1cc2cc(C)ccc2[nH]c1=O)c1ccccc1OC	i	i	i	i	i
O=C(Nc1ccc(F)cc1)c1cc(S(=O)(=O)N2CCCCC2)cs1	i	i	i	i	i
COc1ccc(C(NC=O)c2cc(OC)c(OC)cc2Br)cc1OC (centres undefined)	i	nt	nt	nt	nt
Cc1ccc(OCC(=O)NCc2ccccn2)c(Br)c1	i	61	i	i	i
COc1cccc(NC(=O)CSC2=C(C#N)C(c3ccco3)C3=C(CCCC3=O)N2)c1 (centres undefined)	i	60	i	i	66
C/C(CC(=O)NC1C2CC3CC(C2)CC1C3)=N\NC(=O)Cc1cccs1 (centres undefined)	i	nt	nt	nt	nt
Cc1ccc(-n2nc3c(=O)n(CC(=O)c4ccc(F)cc4)nc(C)c3c2C)cc1	i	nt	nt	nt	nt
COc1cccc(C2CC(c3ccc(Cl)cc3)n3nc(N)nc3N2)c1 (centres undefined)	i	78	i	i	i
O=C(NNC(=O)c1ccccc1Br)c1ccc(Cl)cc1	i	i	i	i	i
